Measurements from PubChem BioAssay (NCI).
The panel holds about 83,000 compounds, 20% with a hit somewhere; the sample as a whole holds those more often.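 Assay: single dose, 48 h. Readout: percent growth (0 = no net growth; negative = cell death). Active: <10.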 Unmarked numbers belong to inactive results. Active and inactive are the calls of the source.

test system: HL-60(TB) leukemia; experiment: NCI-60 one-dose screen, 48 h (100 = growth as untreated, 0 = no growth, -100 = all killed); details: 10 µM unless noted

| Structure (SMILES) | growth |
| --- | --- |
| COc1cc2ncnc(Nc3ccc(S(=O)(=O)Nc4cc(C)on4)cc3)c2cc1OCCCN1CCN(c2ccc([N+](=O)[O-])cc2)CC1 | 118% |
| CN(C)c1ccc(/C=C\c2ccnc3ccccc23)cc1 | 26.1% |
| NC(=O)NC(=O)/C=C/C(=O)OCCCl | 91.6% |
| O=C(c1ccccc1)c1ccc(O)c2ncccc12 | 19.8% |
| O=[N+]([O-])c1ccc(Sc2ncccn2)c([N+](=O)[O-])c1 | -31.8% (active) |
| CC1=CCC(OC(=O)C(C)(O)CCC(O)(C(=O)OC2(C)C=CC(O)(C(C)C)CC2)C(C)C)(C(C)C)CC1 (stereo not given) | 110% |
| CC(=O)[C@@]1(O)[C@H](C)C[C@H]2[C@@H]3C=C(C)C4=Cc5c(cnn5-c5ccccc5)C[C@]4(C)[C@H]3[C@@H](O)C[C@@]21C | -16% (active) |
| CCN1CC(CCN2CCOCC2)C(C(c2ccccc2)c2ccccc2)C1=O (stereo not given) | 113% |
| CC(C)n1nc(C#Cc2cccc(O)c2)c2c(N)ncnc21 | -57.9% (active) |
| COc1ccc(CN2CCc3c(Cl)nc(N)nc3C2=O)c(OC)c1 | 12.3% [100 µM] |
| COc1ccc(CNc2ccc3nc(NC(=O)CN4CCCCCC4)sc3c2)cc1 | 47.4% |
| CCSc1oc(-c2ccccc2)nc1[P+](c1ccccc1)(c1ccccc1)c1ccccc1 | -35.1% (active) |
| COC(c1ccc2ccccc2c1)C(C)C(F)F (stereo not given) | 103% |
| CC(C)C(=O)Nc1n[nH]c2cc(-c3cccc(NS(=O)(=O)C4CC4)c3)ccc12 | 64.3% |
| CN1CCC(OC2c3ccccc3CCc3ccccc32)CC1 | 99.1% |
| CN(C)c1ccc(-c2ccc(-c3ccc(C(=N)N)cc3)s2)cc1 | 14.4% |
| CC1(O)CCC2CC3OC3(C)CCC3OC3(C)C(O)CC1C2(C)C (stereo not given) | 137% |
| CC1(C)CC[C@]23CC[C@]4(C)[C@H](CC[C@@H]5[C@@]6(C)C/C(=C/c7cccnc7)C(=O)C(C)(C)[C@@H]6CC[C@]54C)[C@H]2[C@H]1OC3=O | -0.84% [100 µM] (active) |
| COc1ccc2c(c1)CC[C@@H]1[C@@H]2CC[C@]2(C)C3C(=CC(COC(C)=O)C4C(=O)N(c5ccc(Cl)cc5)C(=O)C43)C[C@@H]12 (stereo not given in full) | 88.4% |
| Cc1cc(Nc2c3ccccc3nc3ccccc23)ccc1NS(C)(=O)=O | 32.2% |

| Structure (SMILES) | growth |
| --- | --- |
| COc1ccc(-n2c(SCc3cc(OC)c(OC)c(OC)c3)nc3ccc(C)cc3c2=O)c(OC)c1 | -44.3% (active) |
| C=CCSC(CC)(CC)C(=O)NC | 89.3% |
| CCOC(=N)c1ccc(C(=N)OCC)cc1 | 101% |
| C/C(=N\NC(=S)Nc1ccccc1)c1ccccn1 | 3.23% (active) |
| C#CC[C@@H]1C[C@]2(C)[C@H]3CC[C@@H]4[C@H]5C(C(=C)C)CC[C@]5(C(=O)NCCCCN)CC[C@@]4(C)[C@]3(C)CC[C@H]2C(C)(C)[C@H]1OC(C)=O (stereo not given in full) | -38.3% (active) |
| O=C(NOCCO)c1ccc2cncn2c1Nc1ccc(I)cc1F | 23.5% |
| CNC(=O)c1cc(Oc2ccc(NC(=O)c3nc(S(C)(=O)=O)sc3-c3ccc(F)cc3)cc2)ccn1 | 27.2% |
| O=C(/C=C/c1ccc(Cl)cc1)c1ccccc1 | 99.9% |
| COc1ccc(C2C=C(c3ccc(Cl)cc3)N=C3SC=C(C)N32)c(Br)c1 (stereo not given) | 7.64% (active) |
| O=C(Nc1cc(Nc2ncccc2-c2ncnc3nc[nH]c23)ccc1F)c1cc(C(F)(F)F)cc(C(F)(F)F)c1 | -11.3% (active) |
| COc1cccc(CCNc2ncnc3c2ncn3Cc2nnc3c4ccccc4c(Cl)nn23)c1 | 57.5% |
| O=C1C=CC(n2cc(F)c(=O)[nH]c2=O)O1 (stereo not given) | 45.3% |
| O=C(Nc1cn[nH]c1-c1nc2ccc(CN3CCOCC3)cc2[nH]1)NC1CC1 | -27.1% (active) |
| O=c1[nH]c(CN2CCN(c3cccc(Cl)c3)CC2)nc2cc(Cl)ccc12 | 116% |
| Cn1c2ccccc2c2ccccc21 | 95.9% |
| COc1cc(-c2nc3occn3c2-c2ccnc(NCCCNS(=O)(=O)c3ccc(O)cc3)n2)ccc1F | 95.3% |
| CCCCCCCCCCC/C=C\C[C@H](O)C/C=C1/C(=O)C=C[C@@H]1C/C=C\CCCC(=O)OC | -20% (active) |
| CSc1nc2c(c(=O)n1C)N=C1c3ccccc3C(=O)C1C(c1ccccc1)N2 (stereo not given) | 84.5% |
| Cc1cnc(NC(=O)C(Cc2ccccc2)NC(=O)c2ccccc2)s1 (stereo not given) | 38.7% |
| COc1ccc(S(=O)(=O)n2c3ccccc3n3ncc(-c4nnc(C)o4)c23)cc1 | 12.2% |
